# Screening data: PubChem BioAssay, National Center for Advancing Translational Sciences (NCATS)
# Hits are enriched below; roughly 3.9% of the tested compounds scored in any of these assays.
# p53null 39C tox: p53 null cell cytotoxicity, nonpermissive temperature; AID 904; H1299 p53-null (neo) cells, 39C, ATPlite viability, 24 h; 55,000 tested, 0.97% active; Potency, µM (highest dose often 46.1 µM), for inactives: top-dose activity, negative = cell killing, usual class: cytotoxic;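 further: potency means the concentration at half of the fitted maximal effect; 0% = DMSO only and -100% = full killing by 100 µM tamoxifen; nearly all actives have a fitted effect of over 50% in size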
#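 ATP-luminescence viability readout (ATPlite, 20 min RT) after 24 hr compound treatment at 39C of H1299-neo or H1299-p53A138V cells; titration up to 46 uM; normalized to DMSO and 100 uM tamoxifen; Hill-fit AC50.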
# p53null 32C kill: selectivity test: cytotoxicity in p53 null cells, permissive temperature; H1299-neo p53 null cells, ATP luminescence, 24 h, 32C; Potency, µM (top dose mostly 46.1 µM), for inactives: at the highest dose activity change, negative = cytotoxicity, most hits filed as cytotoxic; 55,000 tested, 0.62% active;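 further: potency means the concentration at half of the fitted maximal effect; 0% = DMSO only and -100% = full killing by 100 µM tamoxifen; nearly all actives have a fitted effect of over 55% in size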
#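 H1299-neo (p53-null) cells, 600/well, were pre-incubated overnight at 37C, then exposed to compounds at up to 46 uM for 24 hr at 32C. Viability was measured as ATP content by luminescence, and AC50 values came from Hill fits.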
# HTT-AS act: activators of huntingtin-antisense promoter activity; AID 1508624; Potency, µM (highest dose often 57.5 µM), inactives show at the top dose activity change, positive = activation, actives largely listed as activators; 48,000 tested, 0.24% active; HEK293 HTT-AS promoter firefly luciferase reporter, 24 h; response scale: percent change from vehicle, -100% = no light; further: potency means the concentration at half of the fitted maximal effect; nearly all actives have a fitted effect of over 55% in size
#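 Luminescence was read after Dual-Glo reagent and a 10 min room-temperature incubation. Values were normalized to vehicle (0% activity) and zero RLU (-100% activity). Reporter HEK293 cells had been exposed to compounds (up to 57.5 uM final) for 24 h.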
# HTT prom inh: HTT promoter inhibition. 48,000 tested, 0.93% active. Potency, µM (highest dose often 57.5 µM), for inactives: at the top dose activity change, negative = inhibition, hits mostly inhibitors. HEK293 HTT promoter firefly luciferase reporter, 24 h; further: potency means the concentration at half of the fitted maximal effect; nearly all actives have a fitted effect of over 50% in size
#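 Quantitative HTS used concentration series of up to 57.5 uM final on HEK293 luciferase reporter cells, 24 h at 37 degrees C. Readout was Dual-Glo firefly luminescence.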
# DRV1 agonist: GPR32 (DRV1) agonism, beta-arrestin recruitment; O75388; CHO-K1 GPR32 beta-arrestin PathHunter luminescence, 90 min; zero percent set by DMSO-only wells; activation, % at 76.9 µM; 48,000 tested, 2.5% active; AID 1346428;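 active means activation of at least 60% and not above a set upper limit, about 1 call in 100 departs from these limits; inconclusive means activation of 40% to 60%, or above that upper limit; inactive means activation under 40%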; further: 0% is about no effect
# Target sequence (O75388 whole entry, looked up): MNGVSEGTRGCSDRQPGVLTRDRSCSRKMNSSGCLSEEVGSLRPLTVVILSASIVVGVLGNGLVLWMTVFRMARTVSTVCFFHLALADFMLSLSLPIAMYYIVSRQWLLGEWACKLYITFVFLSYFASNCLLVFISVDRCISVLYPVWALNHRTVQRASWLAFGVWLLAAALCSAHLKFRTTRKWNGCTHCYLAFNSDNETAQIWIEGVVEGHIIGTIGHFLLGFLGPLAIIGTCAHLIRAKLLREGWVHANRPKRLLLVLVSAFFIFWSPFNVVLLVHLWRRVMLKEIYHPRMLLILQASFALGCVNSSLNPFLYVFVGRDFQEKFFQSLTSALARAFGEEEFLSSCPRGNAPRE
#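 CHO-K1 cells stably expressing ProLink-tagged GPR32 and Enzyme Activator-tagged beta-arrestin were seeded at 2,500 cells/well overnight, exposed to compounds for 90 min at 37 °C, then read by beta-Gal complementation chemiluminescence after 1 h detection reagent.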
# Numbers without * were called inactive; ? = inconclusive; / = no result shown; ! = repeats disagree; [ ] = another dose, or the depositor's remark. Unless noted, the call rests on the fitted dose curve; in most records, active means well fitted curve in the direction sought with a large enough effect; inconclusive means small, poorly fitted or top-dose-only effect, or another doubt; inactive means no such curve, though single readings can be large; an effect the other way counts as inactive or inconclusive.
SMILES,p53null 39C tox,p53null 32C kill,HTT-AS act,HTT prom inh,DRV1 agonist
CCOc1cc2c(c(F)c1OCC)C(=N)N(CC(=O)c1cc(N3CCOCC3)c(OC)c(C(C)(C)C)c1)C2,/,/,-31%,?,/
CNC(=O)c1ccccc1Sc1ccc2c(C=Cc3ccccn3)n[nH]c2c1,/,/,?,-13%,/
CCCCCCOC(=O)NC(=N)c1ccc(NCc2nc3cc(C(=O)N(CCC(=O)OCC)c4ccccn4)ccc3n2C)cc1,/,/,-30%,-20%,-19
CC(C)NC(=O)c1ccc(C=O)cc1,/,/,?,1%,-1
Cc1ccc(CNc2c(C)c(C)nc3nncn23)cc1,-21%,-1%,-52%,?,?
COc1ccc(S(=O)(=O)Nc2ccc3oc4c(c3c2)CCCC4)cc1,22µM*,42%,-37%,?,5
Cc1oc2ccc(O)c(CN3CCCC3)c2c1C(=O)Nc1ccc(C(C)C)cc1,-10%,-1%,/,/,118*
CCO[C@@H]1O[C@H](C(COCc2ccccc2)OCc2ccccc2)[C@H](OCc2ccccc2)[C@H]1O (some centres not stated),/,/,-26%,?,-2
CCOC(=O)c1ccc(NS(=O)(=O)c2ccc(Br)s2)cc1,-24%,-6%,-17%,-15%,66*
O=C(Nc1ccc(F)cc1)Nc1ccc2snnc2c1,?,6%,-23%,?,39
CCOc1ccc(NCc2cccn2-c2nnc(N3CCC(C(=O)NCc4ccc(C)cc4)CC3)s2)cc1,-8%,-1%,-52%,14µM*,-25
CN(C)c1ccc(C(=C2C=CC(=[N+](C)C)C=C2)c2ccccc2)cc1,/,/,-96%,?,95*
CCOc1ccc(NS(=O)(=O)c2ccc3[nH]c4c(c3c2)CCCC4)cc1,-20%,30%,-28%,-4%,49
COc1ccc(CNC(=O)c2ccc(CS(=O)(=O)c3ccccc3OC)o2)cc1,5%,6%,-9%,-13%,-5
Cc1ccc(-c2cc(C(=O)NC(C)c3ccccc3)c3ccccc3n2)cc1C (configuration not stated),16%,-13%,0%,-12%,-6
COc1cccc(CN2CCc3nc(N4CCN(c5ncccn5)CC4)ncc3C2)c1,-17%,4%,-53%,25µM*,-15
CCN(c1ccc(C)cc1)S(=O)(=O)c1nnc(NC(=O)c2cccs2)s1,?,8%,-34%,?,85*
Cc1cc(C)c(-c2n[nH]c3c2C(c2ccccc2F)N(Cc2ccco2)C3=O)c(O)c1 (configuration not stated),16µM*,14%,-33%,?,-12
CCOc1ccc(Nc2oc(-c3ccc(COc4ccc(OC)cc4)o3)nc2C#N)cc1,22%,-6%,2%,22%,86*
Cc1ccccc1OCC(=O)Nc1ccc2[nH]c(=O)sc2c1,-16%,15%,-24%,-9%,109*
CCn1c(=O)c(C(=O)Nc2ccc(C(C)=O)cc2)nc2ccccc21,10µM*,10µM*,?,34%,35
CCC(=O)Nc1cccc(OCc2cc(=O)n3cc(C)ccc3n2)c1,?,?,?,70%,-2
Cc1ccc(NCc2cccn2-c2nnc(N3CCC(C(=O)NCc4ccc(OC(C)C)cc4)CC3)s2)cc1,0%,21%,-43%,28µM*,-26
Cc1ccc(NCc2cccn2-c2nnc(N3CCC(C(=O)NCCc4ccc(Cl)cc4)CC3)s2)cc1,30%,21%,-32%,?,-34
COc1ccc(N2CCN(CC(O)COc3ccc(C(C)C)c(C)c3)CC2)cc1 (configuration not stated),-8%,-1%,14%[11.5 µM],-20%,104*
SMILES,p53null 39C tox,p53null 32C kill,HTT-AS act,HTT prom inh,DRV1 agonist
Cc1ccc(C)c(N2CCN(S(=O)(=O)c3ccc(-c4coc(C)n4)cc3)CC2)c1,21%,14%,-28%,-29%,-1
COc1cc(-c2nc3nc[nH]n3c2Nc2ccc(C(C)C)cc2)ccc1O,-7%,11%,-22%,-20%,-19
Nc1nc(=O)n([C@H]2C[C@H](O)[C@@H](CO)O2)cc1F,/,/,-8%,-12%,/
COc1ccc(C(=O)Nc2ccccc2)cc1S(=O)(=O)Nc1ccc(Br)cc1,-5%,0%,-18%,-26%,90*
CC(C)Oc1ccc(CNC(=O)Nc2ccc3c(c2)N(C)C(=O)c2ccccc2S3)cc1,?,-11%,-50%,25µM*,-15
Cc1ccc(O)c(NC(=O)c2noc3c2CCCC3)c1,10µM*,?,/,/,27
O=C(CCNS(=O)(=O)c1ccc2c(c1)CCN2C(=O)C1CC1)N1CCN(c2ccccc2F)CC1,9%,-3%,?,-43%,71*
Cc1cccc(NC(=O)CSc2nc3ccc(NC(=O)c4cccs4)cc3s2)c1,-30%,-8%,-13%,-2%,64*
CC(=O)N1CCN(c2ccc(O)cc2)CC1,/,/,-9%,4%,42
CCOc1ccc(-c2nonc2NC(=O)c2oc3cc(Br)ccc3c2C)cc1,?,?,-33%,?,-11
CCOc1ccc(NS(=O)(=O)c2ccc(NC(=O)N3CCCC3)cc2)cc1,22%,4%,-14%,-31%,65*
COc1ccc(C)cc1NC(=O)Cn1c(=O)oc2cc(S(=O)(=O)NCc3ccccc3)ccc21,10%,8%,-35%,?,-1
Cc1ccn2c(Nc3ccc(C(C)C)cc3)c(-c3cccnc3)nc2c1,21%,34%,-24%,?,49
COc1ccc(S(=O)(=O)N(C(=O)c2ccncc2)c2ccc3oc(C)c(C(C)=O)c3c2)cc1,?,2%,-51%,14µM*,12
COc1ccc(-c2nc(C)c(CCNS(=O)(=O)c3ccc(F)cc3)s2)cc1OC,7%,7%,-14%,-20%,27
CCOc1ccc(CNC(=O)Cn2ccc3cc(S(=O)(=O)N4CCCCC4)ccc32)cc1,-2%,-7%,-22%,-20%,77*
O=C1[C@H](Cc2ccc(O)cc2)N2C(=O)CCN(C(=O)NCc3ccccc3)[C@H]2CN1Cc1cccc2ccccc12,/,/,-40%,?,/
Cc1ccc(NC(=O)c2ccc(-c3ccccc3)s2)cc1,-20%,-5%,?,18%,-4
Cc1nc(Nc2n[nH]c3c2CN(C(=O)N[C@H](CN(C)C)c2ccccc2)C3(C)C)c2sccc2n1,/,/,?,-23%,/
O=C(Nc1ccccc1C(F)(F)F)c1cc2ccccn2n1,10µM*,7.9µM*,/,/,-8
